INS promoter inh: inhibitors of insulin promoter-driven GFP, primary screen, imaging, TRM-6 cells (human fetal islet line), eGFP reporter, cell count; reporter expression induced with tamoxifen; inhibition, % at 2 µM; hit rate 0.9% among 130,000;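 active = inhibition above the mean plus 3 SD, with well images judged a real hit on visual review, cut at about 60% in these data, passing the limit was not always enough; inconclusive = inhibition over the cutoff but images rejected on review; inactive = inhibition not above the cutoff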
Measles CPE: compounds protecting cells from measles virus cytopathic effect, primary screen, measles RdRp inhibitor project, single point, MLSMR library, absorbance | Measles virus-infected cells, CPE protection | protection (pct of control), % at 4 µM | hit rate 1.5% among 140,000; in the data active = protection mostly above about 24%, no sharp cut-off; inactive = mostly below about 26%
ROMK primary: ROMK potassium channel modulators, primary screen, cell-based, thallium flux, MLSMR library; ATP-sensitive inward rectifier potassium channel 1 (Homo sapiens), P48048; Tet-inducible ROMK, thallium flux fluorescence; actives lie on both sides; B-score at 10 µM; hit rate 2% among 130,000; AID 1918, 2009;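 active = signal ratio slope over the read window, or its plate-corrected B-score, at least 3 SD from the plate mean, either direction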;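 note: B-score of the F/F0 ratio slope over 7 to 12 s after thallium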
Target sequence (P48048 whole entry, looked up): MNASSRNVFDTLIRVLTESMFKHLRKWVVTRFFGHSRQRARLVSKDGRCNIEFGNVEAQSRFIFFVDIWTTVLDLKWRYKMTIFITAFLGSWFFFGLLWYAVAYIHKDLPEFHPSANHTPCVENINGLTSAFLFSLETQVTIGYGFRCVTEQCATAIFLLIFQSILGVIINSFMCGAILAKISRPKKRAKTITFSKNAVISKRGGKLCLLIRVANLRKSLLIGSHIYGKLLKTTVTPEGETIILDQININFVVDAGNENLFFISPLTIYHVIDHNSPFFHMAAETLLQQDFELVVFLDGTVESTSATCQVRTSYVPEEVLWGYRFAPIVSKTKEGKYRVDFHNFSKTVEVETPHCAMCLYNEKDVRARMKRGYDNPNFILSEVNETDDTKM
SDO1 yeast rescue: growth rescue of sdo1-depleted yeast, primary screen, S. cerevisiae, bone marrow failure model; S. cerevisiae sdo1-depleted JHY4D growth rescue, OD600 30 h; hits give high values; pdr5 snq2 efflux-pump mutant strain; z-score at 10 µM; hit rate 0.21% among 140,000;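 active = z-score above 3 at both the 24 hr and the 30 hr optical density reads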;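 note: z-score against mean and SD of all compound wells on the same plate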
ROMK retest: ROMK channel modulator hit retest, confirmation, cell-based, thallium flux, duplicate, resupplied hits | shares compounds with ROMK primary | fluorescence ratio; hits give low values | normalized thallium flux (F/F0 slope) at 10 µM | hit rate 54% among 3,000 | AID 1917, 2009;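 active = Flux at 10 µM at least 3 SD below or above vehicle control mean in one or both replicates; inconclusive = no clear call, values can overlap the other calls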
* marks the source's active call; other numbers are inactive results; ? = inconclusive; . = no result shown. In the library only some 3% were active in any assay of this set; here they are far more common.

SMILES | INS promoter inh | Measles CPE | ROMK primary | SDO1 yeast rescue | ROMK retest
O=C1CCC/C(=N/NC(=O)C2CCN(S(=O)(=O)c3cccs3)CC2)C1 | 23 | 7 | -0.045 | 0.45 | .
CCn1c(=O)cc(SCC(=O)Nc2ccc(C)cn2)c2ccccc21 | . | . | -1.3 | . | .
COc1cc(SC#N)ccc1N=Cc1c(C)[nH]n(-c2ccc(Cl)cc2)c1=O | -9 | 4 | -0.016 | 0.46 | .
Cc1ccc(NC(C#N)c2ccccc2OCc2ccccc2)cc1 (configuration not stated) | . | 16 | . | 1.3 | 0.095
CCCn1c(O)c(N=NC(=O)c2ccco2)c2ccccc21 | 33 | 4 | -0.59 | 1.9 | .
COC(=O)c1ccc(CN2CCCC(CCC(=O)NCc3ccc(C)o3)C2)cc1 (configuration not stated) | . | . | 0.87 | . | .
O=C(O)Cn1ncc2c1-c1ccoc1CC2 | . | 9 | . | 1.2 | .
Cn1c(/C(C#N)=C/c2cccc(O)c2)nc2ccccc21 | . | . | -5* | . | 0.049*
CC(C)CNC(=O)c1ccccc1NC(=O)c1ccc(CN2CCOCC2)cc1 | 73 | 11 | 0.42 | 1.2 | .
C=CCN1C(=O)C(CC(=O)Nc2ccccc2)N(Cc2ccccn2)C1=S (configuration not stated) | 0 | . | 0.044 | . | .
COc1cc(/C=N/NC(=O)c2ccncc2)ccc1OC(=O)c1ccccc1Cl | . | . | -0.0099 | . | .
COc1ccc(/C(O)=C2/C(=O)C(=O)N(CCCN(C)C)C2c2ccco2)cc1Cl (configuration not stated) | . | . | -0.022 | . | .
O=C(NCc1ccccc1)c1onc(CSc2ccccc2)c1C(=O)NCC1CC1 | . | . | . | . | 0.073
O=C(CN1C(=O)NC2(CCCC2)C1=O)N1CCc2ccccc2C1 | . | . | 2.2* | . | 0.087
CC1CCCCN1C(=O)Cn1cc(C=O)c2ccccc21 (configuration not stated) | 13 | 27 | -1.1 | 0.12 | .
CCCCOc1ccc(Br)cc1CSC(=N)N | 17 | 1 | -4* | -0.47 | 0.057*
COc1cc(C(=O)NC(CCSC)C(=O)OCC(=O)C(C)(C)C)cc(OC)c1OC (configuration not stated) | -20 | . | -0.11 | . | .
O=C1N=C(N2CCOCC2)S/C1=C/c1ccc(-c2ccccc2Cl)o1 | 23 | 4 | . | -0.79 | 0.056*
COc1cc(/C=C2\SC(=S)N(Nc3ncc(C(F)(F)F)cc3Cl)C2=O)ccc1O | 49 | 2 | -3.7* | -2.7 | 0.064*
CC(C)CC(=O)Nc1nc2ccc(S(C)(=O)=O)cc2s1 | . | . | 0.46 | . | .
COc1ccc(Cl)cc1NS(=O)(=O)c1ccc(OC)c(OC)c1 | 50 | 28 | -3.1* | -0.6 | 0.075
O=C(NC(=S)Nc1ccccc1F)c1ccc(Br)o1 | -29 | . | . | . | 0.14*
O=[N+]([O-])c1ccc2c(c1)nc1n2CCN(C2CCCCC2)C1 | . | . | -5.9* | . | 0.053*
COc1cccc(/C=N/Nc2snc(SC)c2C#N)c1 | 57 | 9 | . | -0.6 | .
COCCCNC(=S)Nc1c(C)cc(C)cc1C | . | . | 1.1 | . | .
SMILES | INS promoter inh | Measles CPE | ROMK primary | SDO1 yeast rescue | ROMK retest
Cc1cc(Br)ccc1SCC(=O)OCC(=O)Nc1ccccc1C#N | . | 12 | . | 0.06 | .
COC(=O)CCCC(=O)N1CCCC(CNS(=O)(=O)c2ccc(OC)cc2)C1 (configuration not stated) | . | . | -0.084 | . | .
O=C(Nc1ccc2oc(-c3cccnc3)nc2c1)c1cccnc1 | . | 14 | -5.1* | 1.3 | 0.08
Cn1cccc1CC(=O)NNC(=S)NC(=O)c1ccccc1Br | -61 | . | 0.11 | . | .
Cc1ccc(CSCC(=O)NCc2ccc(F)cc2)cc1 | 6 | . | -0.24 | . | .
O=C(ON=C1CCN(c2ccc([N+](=O)[O-])cc2)CC1)c1ccccc1 | . | 3 | . | -2.7 | 0.067*
Cc1cc(N2CCN(c3cccc(C(F)(F)F)c3)CC2)n2ncnc2n1 | -39 | 8 | 0.2 | -1.5 | .
CC1C/C(=N\NC(=O)c2ccc(NS(=O)(=O)c3ccc(Br)cc3)cc2)CC(C)(C)C1 (configuration not stated) | 31 | 3 | -0.87 | 0.86 | .
O=C1Nc2ccccc2/C1=C\c1cccn1-c1ccc(OC(F)(F)F)cc1 | 3 | 23 | . | -0.15 | .
O=c1/c(=C/c2ccc(O)cc2)sc2n1CCCN=2 | 41 | 1 | . | 0.71 | .
Cc1cc(/C=C2\Sc3ccccc3N2C)cc(C)[n+]1CC1CCCO1 (configuration not stated) | . | . | -4.8* | . | 0.028*
C=CCOC(=O)C1=C(C)OC(N)=C(C#N)C1c1c(C)nn(-c2ccccc2)c1Cl (configuration not stated) | . | 20 | -4* | -1 | 0.059*
CCC(C)[C@H](NC(=O)NCCCn1ccnc1)C(=O)OC (some centres not stated) | -21 | 6 | 1.8 | -0.03 | .
COc1cccc(CNC(=O)CCC2CCCN(C/C=C/c3ccccc3OC)C2)c1 (configuration not stated) | . | . | -5.5* | . | 0.065*
COc1cc(/C=C2\SC(=S)N(NC(=O)c3cccnc3)C2=O)ccc1O | . | . | -4.2* | . | 0.058*
Cc1ccccc1OCC(O)Cn1c(=N)n(Cc2ccccc2)c2ccccc21 (configuration not stated) | . | . | -4.6* | . | 0.05*
CCCOc1ccc(-c2nn(-c3ccccc3)cc2/C=C2\SC(=S)N(C3CCS(=O)(=O)C3)C2=O)cc1 (configuration not stated) | 24 | 2 | . | -0.07 | .
COC(=O)c1c(NC(=S)Nc2ccc(C(=O)N3CCOCC3)cc2)sc2c1CCC2 | . | . | -0.62 | . | .
COC(=O)c1cccc(C(=O)Nc2cnc3ccccc3c2)n1 | 45 | 13 | . | 0.23 | 0.05*
O=C(C[n+]1ccc(CCSc2ccc(F)cc2)cc1)c1ccccc1 | . | . | -2.3 | . | .
O=C1c2cccc3c([N+](=O)[O-])ccc(c23)C(=O)N1c1ccccn1 | . | 1 | -1.8 | -2.6 | .
O=C(c1ccc(F)cc1)N1CCN(c2ccc([N+](=O)[O-])cc2-n2cccc2)CC1 | . | . | -0.045 | . | .
CC(C)C(c1nnnn1Cc1ccc(F)cc1)N1CCN(C2CCCC2)CC1 (configuration not stated) | . | . | -4.6* | . | 0.059*
Cn1ccc(/C=N/N=C2/NC(=O)CS2)n1 | . | . | 0.52 | . | .
COc1ccc(C/C(O)=C(\C#N)c2nc3ccccc3s2)cc1 | -112 | 25 | -3.1* | -0.24 | 0.06*
SMILES | INS promoter inh | Measles CPE | ROMK primary | SDO1 yeast rescue | ROMK retest
CCOc1ccc(S(=O)(=O)N(C)CCO)cc1-c1nc2c(C(C)(C)C)nn(C)c2c(=O)[nH]1 | 24 | 6 | -4.3* | 0.47 | 0.048*
COc1ccc(C(C)(C)C)cc1NC(=O)Nc1ccc2c(c1)OCO2 | 16 | 24 | -0.15 | -2.2 | .
COC(=O)/C(=C/c1cn(C)c2ccccc12)[N+](=O)[O-] | -230 | 10 | . | -0.94 | 0.042*
COc1ccccc1N1CCN(c2ccc(-c3ccccc3)nn2)CC1 | -81 | 1 | 2.5* | -0.11 | 0.079
COc1ccc(-c2c[n+]3c4n2CCCCC4=C(c2ccc(Br)cc2)C3)cc1 | . | 8 | -4.6* | -1.5 | 0.052*
CCCCOC(=O)c1cc(-c2ccc(/C=N/n3cnnc3)o2)ccc1Cl | 20 | . | . | . | .
Cc1ccc(S(=O)(=O)Nc2cc(C(F)(F)F)ccc2N2CCOCC2)c(C)c1 | -22 | 4 | 0.021 | -0.4 | .
